Assay results taken from PubChem BioAssay (NCI).
About 79,000 compounds went through this panel and 15% of them were active in at least one assay; those are over-represented in the sample as a whole. Rule as the data show it: active = growth inhibition above about 70%; inactive = the rest.

Assays:
[1] = NCI Yeast Anticancer Drug Screen. Data for the rad50 strain (AID 155);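 also: 0% = growth of vehicle-only cultures of the same strain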; conditions: S. cerevisiae rad50 strain growth inhibition; at 50.0 µM; stronger effect = higher value
Method in brief: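 Readout: growth inhibition relative to vehicle-treated cultures. Compound exposure was carried out in a genetically defined yeast strain deficient in DNA damage repair.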

[2] = NCI Yeast Anticancer Drug Screen. Data for the mec2-1 strain (AID 157); conditions: S. cerevisiae mec2-1 strain, at 50.0 µM, stronger effect = higher value
Method in brief: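 Using mec2-1 yeast: add compound, measure growth, express inhibition versus vehicle-treated cultures.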

[3] = NCI Yeast Anticancer Drug Screen. Data for the sgs1 mgt1 strain (AID 161);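 also: 0% = growth of cultures given vehicle only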; conditions: S. cerevisiae sgs1 mgt1 strain, at 50.0 µM, stronger effect = higher value
Method in brief: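 Percent growth inhibition was derived by comparing compound-exposed mutant yeast with vehicle-exposed cultures. The strain carries alterations in DNA damage repair.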

[4] = NCI Yeast Anticancer Drug Screen. Data for the cln2 rad14 strain (AID 165);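 also: 0% = growth equal to vehicle treated cultures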; conditions: S. cerevisiae cln2 rad14 strain, at 50.0 µM, stronger effect = higher value
Method in brief: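 Yeast strain cln2 rad14, bearing defects in cell cycle control and DNA repair, serves as the test system; values reflect growth inhibition compared with vehicle.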

[5] = NCI Yeast Anticancer Drug Screen. Data for the bub3 strain (AID 167); conditions: S. cerevisiae bub3 mutant strain, at 50.0 µM, stronger effect = higher value
Method in brief: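 Readout: yeast growth inhibition, expressed relative to vehicle-only wells. The test organism is a mutant strain from a panel with lesions in DNA repair or checkpoint genes.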

[6] = NCI Yeast Anticancer Drug Screen. Data for the mlh1 rad18 strain (AID 175); conditions: S. cerevisiae mlh1 rad18 strain growth inhibition; at 50.0 µM; stronger effect = higher value
Method in brief: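 Steps: expose repair-defective yeast to compound; measure growth; express inhibition against vehicle-treated controls.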

Measured: growth inhibition

C[N+](C)(C)C12CCC(CC1)C1([N+](C)(C)C)CCC2CC1
inactive: [1] 4.2% | [2] 21.4% | [3] 17.2% | [4] -10.2% | [5] 4.45% | [6] 22.1%

C(=N\C(/N=C/c1ccccc1)c1ccccc1)/c1ccccc1
inactive: [1] 0.4% | [2] -4.8% | [3] -3.25% | [4] -43.8% | [5] 2.55% | [6] -6.2%

CCOC(=O)/C=C/C1(CCOC(C)=O)CCCCC1
inactive: [1] 12.8% | [2] -27.8% | [3] -2.9% | [4] 21% | [5] -4% | [6] 14.9%

COc1ccc(C(=O)c2ccc(OC)cc2)cc1
inactive: [1] -15.1% | [2] -27.1% | [3] -3.1% | [4] -17.6% | [5] 1.6% | [6] -15.1%

C[C@H](N)C(O)/C=C/c1ccccc1 (stereo partly specified)
inactive: [1] 5.1% | [2] -9.05% | [3] -0.7% | [4] -2.55% | [5] -0.3% | [6] -7.05%

C/C=C(/C)C(=O)OC12CC(C)C3(O)C(C=C(CO)C[C@]4(O)C(=O)C(C)=CC34)C1C2(C)C (stereo partly specified)
inactive: [1] 16.2% | [2] 1.3% | [3] -12.6% | [4] -0.45% | [5] 7.5% | [6] 1.35%

CC1(C)OC2CC(=O)OCC23C1CC(=O)C1(C)C3CCC2(C)C(c3ccoc3)OC(=O)C3OC321 (stereo unspecified)
inactive: [1] -7.65% | [2] 1.4% | [3] -0.55% | [4] 10.1% | [5] 8.7% | [6] 18.5%

COC(=O)[C@]12CCC(C)[C@H](C)[C@H]1C1=CCC3[C@@]4(C)CC[C@H](OC(C)=O)C(C)(C)C4CC[C@@]3(C)C1(C)C(O)C2 (stereo partly specified)
inactive: [1] 23.1% | [2] -22.5% | [3] -8.45% | [4] 8.5% | [5] -0.4% | [6] 21.9%

Cn1ccc(=O)n(C)c1=O
inactive: [1] -8.15% | [2] -10.8% | [3] 2% | [4] 5.15% | [5] 5.05% | [6] 2.25%

O=C(CC[n+]1ccccc1)NCCCCCCNC(=O)CC[n+]1ccccc1
inactive: [1] -17.9% | [2] -31.9% | [3] -23.5% | [4] 7.5% | [5] -17.4% | [6] -21.9%

COc1ccc(-c2oc3ccccc3c(=O)c2O)cc1OC
inactive: [1] 2.3% | [2] 9.9% | [3] 16.2% | [4] -10.8% | [5] 21.4% | [6] -11.1%

O=C1c2ccc([N+](=O)[O-])cc2C(=O)N1CC(F)(F)F
inactive: [1] -0.9% | [2] 8.35% | [3] 10.6% | [4] 14.8% | [5] -3% | [6] 3.8%

CCOC(=O)[C@@]12[C@H](N3C(=O)c4ccccc4C3=O)C(=O)N1CCS2(=O)=O
inactive: [1] -1.9% | [2] -5.7% | [3] -29.4% | [4] -22.9% | [5] -1.5% | [6] 6.95%

O=C1CCCCCCCCCCC1Sc1ccccc1 (stereo unspecified)
inactive: [1] -23.2% | [2] -36.6% | [3] -6.8% | [4] 3.1% | [5] 7.3% | [6] -28.9%

CC(=O)OC1CC2CC1C1CC=CC21 (stereo unspecified)
inactive: [1] 35.2% | [2] -2% | [3] -0.4% | [4] 34.1% | [5] 2.4% | [6] 14.4%

CCOC(=O)CCCCCC(=O)OCC
inactive: [1] 4% | [2] 0.25% | [3] -2.7% | [4] 4.1% | [5] 12.8% | [6] 1.8%

Cc1cc2c(C(C)C)c(O)c(O)c(C=Nc3ccc(-c4ccccc4)cc3)c2c(O)c1-c1c(C)cc2c(C(C)C)c(O)c(O)c(C=Nc3ccc(-c4ccccc4)cc3)c2c1O
inactive: [1] -24.2% | [2] -10.4% | [3] -24.2% | [4] -15.2% | [5] -8.5% | [6] -7.4%

Cn1ccnc1CC(C)(O)c1ccccc1 (stereo unspecified)
inactive: [1] -13.2% | [2] -17.4% | [3] -44.9% | [4] 3.9% | [5] -23.4% | [6] 6.8%

CC(C(=O)O)N(CCC#N)CCC#N (stereo unspecified)
inactive: [1] 17.8% | [2] -6.05% | [3] -0.5% | [4] 0.1% | [5] 2.35% | [6] 3.4%

CC(=O)OC1CCCCCCC1
inactive: [1] -13.2% | [2] 14.6% | [3] 15.5% | [4] -3.2% | [5] 19.5% | [6] 6.05%

Nc1[nH]n(-c2ccccc2)c(=O)c1/C=N/C(=S)N=Nc1c(O)[nH]c2ccccc12
inactive: [1] 1.5% | [2] -0.3% | [3] 41% | [4] 1.5% | [5] 9.35% | [6] 24.8%
